Reference: the supplement of paper PMC6555819

Tests used:
Test in all cases: PBM binding z-score (relative to random genomic background probes); higher = stronger binding; sequences stand for … in GC…GCGATTGACAGCGTAGAATGAAGG
[1] = test system: RARb homodimer (NR concentration 270 nM)
Method in brief: (§1)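 Binding z-scores take random background probes as their reference. They come from custom Agilent 4×180K protein-binding microarrays incubated 1 h with ligand-free nuclear receptor dimers, with antibodies against each partner (one per run) detecting binding. Scanned fluorescence was regression-normalized.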

[2] = test system: RARg homodimer (NR concentration 270 nM)
Method in brief: as §1

[3] = test system: RXRa DBDmut IVT, anti-RXR (DBD mutation: RXRa K156A/R161A, NR concentration 90 nM)
Method in brief: as §1

[4] = test system: RXRa homodimer (NR concentration 180 nM)
Method in brief: as §1

[5] = test system: THRa:RXRa (NR concentration 90 nM, RXRa partner concentration 90 nM)
Method in brief: as §1

[6] = test system: THRa homodimer (NR concentration 90 nM)
Method in brief: as §1

[7] = test system: VDR homodimer (NR concentration 270 nM)
Method in brief: as §1

[8] = test system: VDR:RXRa (NR concentration 270 nM, RXRa partner concentration 90 nM)
Method in brief: as §1

## GCTCGGAGGACAAGGTCAGGGCTTTGTCCGTAGA
[1]
  PBM binding z-score: 3.31
[2]
  PBM binding z-score: 4.39
[3]
  PBM binding z-score: 0.229
[4]
  PBM binding z-score: 3.18
[5]
  PBM binding z-score: 3.22
[6]
  PBM binding z-score: 1.75
[7]
  PBM binding z-score: 0.358

## CGTCCGAGGTCAATGCTAGGTCAGTGAAAGCATT
[1]
  PBM binding z-score: 4.93
[2]
  PBM binding z-score: 6.71
[3]
  PBM binding z-score: 4.03
[4]
  PBM binding z-score: 6.61
[5]
  PBM binding z-score: 4.6
[6]
  PBM binding z-score: 2.97
[7]
  PBM binding z-score: 4.57

## CGTCCAAGGTCATGGGAGGTCAGTGAAGACAGAT
[1]
  PBM binding z-score: 5.85
[2]
  PBM binding z-score: 7.97
[3]
  PBM binding z-score: 3.73
[4]
  PBM binding z-score: 7.56
[5]
  PBM binding z-score: 5.51
[6]
  PBM binding z-score: 3.83
[7]
  PBM binding z-score: 4.5

## CGAACTAAGTCATCCAGGACAGTGAATACATTGA
[1]
  PBM binding z-score: 0.33
[2]
  PBM binding z-score: 0.549
[3]
  PBM binding z-score: 0.248
[4]
  PBM binding z-score: 0.264
[5]
  PBM binding z-score: 1.55
[6]
  PBM binding z-score: 1.1
[7]
  PBM binding z-score: 0.0279

## ATCGAAATGTCGTGAGGTGAGTATACAGAAAGGC
[1]
  PBM binding z-score: 0.113
[2]
  PBM binding z-score: 0.683
[3]
  PBM binding z-score: -0.3
[4]
  PBM binding z-score: 0.0827
[5]
  PBM binding z-score: 1.74
[6]
  PBM binding z-score: 1.16
[7]
  PBM binding z-score: -0.224

## CCTACTGGGCCAAGGTCATTGAGCAGTCAAAGCA
[1]
  PBM binding z-score: 3.03
[2]
  PBM binding z-score: 3.23
[3]
  PBM binding z-score: 1.23
[4]
  PBM binding z-score: 3.66
[5]
  PBM binding z-score: 3.23
[6]
  PBM binding z-score: 2.18
[7]
  PBM binding z-score: 2.65

## CCTACTGGGCCAAAGGCCATTGATTCCAATGCTC
[1]
  PBM binding z-score: 0.736
[2]
  PBM binding z-score: 0.568
[3]
  PBM binding z-score: -0.726
[4]
  PBM binding z-score: -0.132
[5]
  PBM binding z-score: -0.0621
[6]
  PBM binding z-score: -0.567
[7]
  PBM binding z-score: -0.468

## CCTACTGGGCCAATAAGGTCATTGATGCCGATAA
[1]
  PBM binding z-score: 3.48
[2]
  PBM binding z-score: 2.87
[3]
  PBM binding z-score: 1.09
[4]
  PBM binding z-score: 2.78
[5]
  PBM binding z-score: 4
[6]
  PBM binding z-score: 3.44
[7]
  PBM binding z-score: 2.76

## CGAACTAGGTCACCAGGACAGTTAAGAGGTTGGA
[1]
  PBM binding z-score: 3.53
[2]
  PBM binding z-score: 5.1
[3]
  PBM binding z-score: 1.21
[4]
  PBM binding z-score: 3.22
[5]
  PBM binding z-score: 3.41
[6]
  PBM binding z-score: 1.68
[7]
  PBM binding z-score: 0.347

## ATCGTAAGGTCGTGAGGTGAGTATACAGAAAGGC
[1]
  PBM binding z-score: 2.41
[2]
  PBM binding z-score: 2.71
[3]
  PBM binding z-score: 2.09
[4]
  PBM binding z-score: 3.5
[5]
  PBM binding z-score: 3.65
[6]
  PBM binding z-score: 2.95
[7]
  PBM binding z-score: 1.45

## TCGAGTGGGTTACGGGGGCATTCAGGGATGAAGA
[1]
  PBM binding z-score: 2.26
[2]
  PBM binding z-score: 2.35
[3]
  PBM binding z-score: 2.33
[4]
  PBM binding z-score: 2.74
[5]
  PBM binding z-score: 4.08
[6]
  PBM binding z-score: 2.2
[7]
  PBM binding z-score: 3.66

## CGAACTAGGTCAACGACAGTGAATCTCCGCACGC
[1]
  PBM binding z-score: 2.87
[2]
  PBM binding z-score: 4.2
[3]
  PBM binding z-score: 1.61
[4]
  PBM binding z-score: 2.45
[5]
  PBM binding z-score: 2.54
[6]
  PBM binding z-score: 1.08
[7]
  PBM binding z-score: 0.435

## TAGCCTAGGTCATTTGGCCAGTATAGTACGCATC
[1]
  PBM binding z-score: 2.59
[2]
  PBM binding z-score: 4.08
[3]
  PBM binding z-score: 1.99
[4]
  PBM binding z-score: 2.73
[5]
  PBM binding z-score: 2.65
[6]
  PBM binding z-score: 0.679
[7]
  PBM binding z-score: 1.27

## CCTCGGAGGTCAGAAGGTCAGAGCTGTCCGCTTT
[1]
  PBM binding z-score: 5.21
[2]
  PBM binding z-score: 7.12
[3]
  PBM binding z-score: 2.31
[4]
  PBM binding z-score: 6.44
[5]
  PBM binding z-score: 3.41
[6]
  PBM binding z-score: 0.451
[7]
  PBM binding z-score: 1.47

## CCTCGGAGGACAACCGGAGGTCAGAGCTGCCAGA
[1]
  PBM binding z-score: 3.53
[2]
  PBM binding z-score: 3.47
[3]
  PBM binding z-score: 0.243
[4]
  PBM binding z-score: 1.86
[5]
  PBM binding z-score: 3.14
[6]
  PBM binding z-score: 1.3
[7]
  PBM binding z-score: 1.41

## TCTCGGAGGACACGAAAGGTCAGTGCTCGACATC
[1]
  PBM binding z-score: 4.96
[2]
  PBM binding z-score: 5.21
[3]
  PBM binding z-score: 1.23
[4]
  PBM binding z-score: 3.34
[5]
  PBM binding z-score: 3.49
[6]
  PBM binding z-score: 1.51
[7]
  PBM binding z-score: 1.24

## ACTCGGAGGACAAAGGTCACAGCTACGCCAGTGA
[1]
  PBM binding z-score: 5.26
[2]
  PBM binding z-score: 6.99
[3]
  PBM binding z-score: 1.55
[5]
  PBM binding z-score: 4.23
[6]
  PBM binding z-score: 1.62
[8]
  PBM binding z-score: 4.95
[7]
  PBM binding z-score: 2.46

## TCTGCTATGTCAACGATGGTCAGCTAATCTGCTA
[1]
  PBM binding z-score: 0.0556
[2]
  PBM binding z-score: 0.346
[3]
  PBM binding z-score: 0.208
[4]
  PBM binding z-score: -0.181
[5]
  PBM binding z-score: -0.297
[6]
  PBM binding z-score: -1.24
[7]
  PBM binding z-score: -1.12

## CGTCCAAGGTCAATGCGAGGTCAGTGAAAGCATT
[1]
  PBM binding z-score: 5.27
[2]
  PBM binding z-score: 6.95
[3]
  PBM binding z-score: 3.59
[4]
  PBM binding z-score: 6.15
[6]
  PBM binding z-score: 4.23
[7]
  PBM binding z-score: 4.73

## TCTCGGAGGTCACGAAGGTCAGAGCTTTCCAGAG
[1]
  PBM binding z-score: 5.66
[2]
  PBM binding z-score: 8.12
[3]
  PBM binding z-score: 3.05
[5]
  PBM binding z-score: 4.64
[6]
  PBM binding z-score: 2.29
[7]
  PBM binding z-score: 5.14

## ATCGAATGGTCGAGGTGAGTATAGAGAAAGGGAA
[1]
  PBM binding z-score: 0.319
[2]
  PBM binding z-score: 0.76
[3]
  PBM binding z-score: -0.577
[4]
  PBM binding z-score: 0.118
[5]
  PBM binding z-score: 0.936
[6]
  PBM binding z-score: 0.55
[7]
  PBM binding z-score: -0.57

## TGTCAAAGCTCAAAGGTAACGTAAGTATCCACAC
[1]
  PBM binding z-score: 0.284
[2]
  PBM binding z-score: 0.498
[3]
  PBM binding z-score: -1
[4]
  PBM binding z-score: 0.764
[5]
  PBM binding z-score: 1.25
[6]
  PBM binding z-score: -0.706
[7]
  PBM binding z-score: -0.613

## ACTCGGAGGACAAACGTCAGAGCTACGCCAGTGA
[1]
  PBM binding z-score: 0.0238
[2]
  PBM binding z-score: 1.15
[3]
  PBM binding z-score: 0.497
[4]
  PBM binding z-score: -0.425
[5]
  PBM binding z-score: 0.312
[6]
  PBM binding z-score: -0.476
[7]
  PBM binding z-score: -0.183

## CGTCCAAGGTCAAGGTCACTGAAAGAGACTCGAA
[1]
  PBM binding z-score: 5.6
[2]
  PBM binding z-score: 8.3
[3]
  PBM binding z-score: 3.73
[6]
  PBM binding z-score: 4.35
[8]
  PBM binding z-score: 5.49
[7]
  PBM binding z-score: 4.03
